In all, about 190,000 compounds went through this assay and about 810 (0.43%) were called active. This is one part of a sample in which actives are shown more often than they occur. No stated cut-off is given here; in the data, active means inhibition above about 50%; inactive means the rest.

For the experiment, the target named is Mannose-6-phosphate isomerase (Homo sapiens) (UniProt P34949). As to the kind of experiment: inhibitors of human PMI, primary screen, biochemical, fluorescence intensity, coupled assay (AID 1209).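 Further: plate controls were DMSO vehicle for no effect and wells lacking substrate for full effect.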 Conditions: purified PMI enzyme, at 20 µM, active compounds read high.
Mannose-6-phosphate isomerase (Homo sapiens), sequence (P34949 whole entry, looked up): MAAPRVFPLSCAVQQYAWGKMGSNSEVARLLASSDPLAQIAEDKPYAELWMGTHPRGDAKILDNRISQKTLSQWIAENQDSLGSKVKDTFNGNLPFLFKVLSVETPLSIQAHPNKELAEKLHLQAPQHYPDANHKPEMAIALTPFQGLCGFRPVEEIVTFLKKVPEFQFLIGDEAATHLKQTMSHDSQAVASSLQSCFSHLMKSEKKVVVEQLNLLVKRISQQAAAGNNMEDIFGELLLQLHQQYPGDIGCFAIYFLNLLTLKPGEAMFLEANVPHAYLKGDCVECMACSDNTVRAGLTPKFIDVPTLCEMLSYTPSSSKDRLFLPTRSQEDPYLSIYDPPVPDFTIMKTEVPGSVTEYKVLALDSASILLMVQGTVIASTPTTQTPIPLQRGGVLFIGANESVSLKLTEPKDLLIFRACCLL
By inhibition is commonly meant the change of the read-out against control, counted positive when it falls. In the case of `COc1ccc(-c2c(C)n([O-])c3c([n+]2=O)CCC3)cc1OC`, the inhibition is 8% (inactive).

As to `FC(F)(F)c1cccc(Cn2c3[n+](c4ccc(C(F)(F)F)cc42)CCCCC3)c1`, the inhibition was 1.3% (inactive).

For the compound `O=C(CCc1nnc(C2CCCCC2)o1)NCc1ccc(F)c(F)c1`, the inhibition was -5.7% (inactive). As for `COc1cc(OC)cc(-n2nnnc2SCC(=O)Nc2ccc(C(C)=O)cc2)c1`, the inhibition was 5.1% (inactive). In the case of `Cc1c(N2C(=O)/C(=C3/C(=O)N(C)c4ccccc43)SC2=S)c(=O)n(-c2ccccc2)n1C`, the inhibition was 11.1% (inactive). As to `CCOc1ccc(-c2nn[nH]n2)cc1OCC`, the inhibition is -5.5% (inactive).

Take `CCN(CC)CCN(C(=O)c1cccc([N+](=O)[O-])c1)c1nc2ccc(OC)cc2s1`: the inhibition is 56.7% (active).

For the compound `COc1ccc(C(c2sc3nc(C)nn3c2O)N2CCc3ccccc3C2)cc1` (stereo not drawn), the inhibition is 72.5% (active). As for `O=c1[nH]c2c(c3c1CCCC3)CCCC2`, the inhibition was 16.2% (inactive). On to `COc1cc2c(cc1OC)C(=S)NC1(CCCC1)C2`, for which the inhibition was -19.1% (inactive).

As for `CN(C)c1ncccc1-c1nc2ccccc2s1`, the inhibition is -2.6% (inactive). With `O=C(NCC1CCCO1)c1ccccc1` (stereo not drawn), the inhibition was 11.6% (inactive). Turning to `CCOc1ccc(NC(=O)NC(C)CC)cc1` (stereo not drawn), the inhibition was -3.9% (inactive).

Regarding `Cn1c(SCC(=O)N2CCOCC2)nnc1-c1cccc(NC(=O)c2ccccc2F)c1`, the inhibition was 2.1% (inactive). Regarding `CC1(C)c2ssc(=S)c2-c2ccccc2N1C(=O)CSC1=NCCS1`, the inhibition is 14.3% (inactive). On to `Cc1cccc(-n2c(=S)[nH]c3c(oc4ccccc43)c2=O)c1`, for which the inhibition is -1.9% (inactive). With `CCOC(=O)c1c(C2COc3ccccc3O2)csc1NC(=O)c1ccco1` (stereo not drawn) the figure was 55.5% (active); with `Cc1cccc(-n2c(=O)c3c4c(sc3n3c(=S)[nH]nc23)CCC4)c1`, -0.7% (inactive); with `CCC(=O)Nc1cc2nn(-c3ccc(C)cc3)nc2cc1C`, -2.8% (inactive). With `CCOC(=O)NC(=O)COC(=O)CNC(=O)c1cccc(OC)c1` the figure was -0.3% (inactive). For `CC(C)N1CCC2(CC1)N=C(c1ccc3c(c1)OCO3)CC(c1cc(Cl)ccc1O)N2` (stereo not drawn), the inhibition is 23.4% (inactive).

In the case of `CCCCCC(=O)Nc1ccc2ccccc2c1`, the inhibition was 16.7% (inactive). Take `CCC(CC)=C(C#N)C(=O)NC1CCCCC1`: the inhibition was -12.5% (inactive). For `C[C@@H]1CN=C2N(CCNC(=O)CCC3CCCCC3)[C@H](Cc3ccc(O)cc3)CN21`, the inhibition is 85.3% (active). With `CC(C)N(CC#CC(O)(c1ccccc1)c1ccccc1)CCO` the figure was -9.6% (inactive); with `COc1cccc(CNc2ccc(S(N)(=O)=O)cc2)c1OC`, 6.1% (inactive); with `O=c1c2ccccc2sn1-c1cc(S(=O)(=O)N2CCOCC2)ccc1N1CCCC1`, 92.7% (active). As to `CCOC(=O)c1c(C2COc3ccccc3O2)csc1N` (stereo not drawn), the inhibition was 19.8% (inactive). With `Cc1ccc(N2C(=O)C3Sc4[nH]c(=O)sc4C(c4ccccc4)C3C2=O)cc1` (stereo not drawn) the figure was 11.4% (inactive); with `Oc1ccc(Br)cc1/C=N/N1CCN(Cc2ccccc2)CC1`, 6.6% (inactive); with `O=C(Cc1ccc(Cl)cc1)Nc1cccc(S(=O)(=O)Nc2ccccc2F)c1`, 23.4% (inactive). On to `COc1cc(C(=O)OCC(=O)Nc2c(F)c(F)c(F)c(F)c2F)cc(OC)c1OC`, for which the inhibition is -2.4% (inactive). With `Oc1c(C(c2cccs2)N2CCN(c3ccccc3)CC2)ccc2cccnc12` (stereo not drawn) the figure was 58.8% (active). As for `CC1=C/C(=N\OC(=O)/C=C/c2ccccc2)C(C)=CC1=O`, the inhibition is 3.5% (inactive). Turning to `COc1cc(C(=O)N/N=C(\C)c2ccc3c(c2)OCO3)cc(OC)c1OC`, the inhibition was 2.6% (inactive).

For the compound `CN(C)c1ccc(/C=N/NC(=S)NCc2ccco2)cc1`, the inhibition was -8% (inactive). Turning to `CCN(CC)C(=O)c1cn(C)c(=O)c2cc(OC)c(OC)cc12`, the inhibition was 12.6% (inactive).

For the compound `CN(C(=S)Nc1ccc(SC(F)F)cc1)c1ccc(O)cc1`, the inhibition is 77.2% (active). For the compound `COc1ccccc1OCC(=O)NNC(=O)c1c(-c2ccccc2Cl)noc1C`, the inhibition was -14.6% (inactive). With `C/C(=C\C(=O)c1cccnc1)Nc1ccc(C(=O)O)cc1` the figure was 81% (active). Take `COc1ccc(CCN2CC(C#N)=C3c4cc(OC)c(OC)cc4CCN3C2)cc1OC`: the inhibition was 18.8% (inactive). On to `CC(C)=C1SC(N2CCN(c3ccc(Cl)cc3)CC2)=NC1=O`, for which the inhibition is 0.9% (inactive). With `O=C(CSc1ncn[nH]1)Nc1ccc(Br)cc1F` the figure was 6% (inactive). With `O=C(CN1c2cccc3cccc(c23)S1(=O)=O)N1CCOCC1` the figure was 1% (inactive). For `CCOc1cccc2cc(C(C)=O)oc12`, the inhibition is -14.2% (inactive).

Consider `O=c1c2ccccc2oc2nc(-c3ccco3)n(-c3ccccc3)c(=O)c12`, for which the inhibition is 1.3% (inactive). For the compound `Cc1sc(NC(=O)c2ccccc2)c(C(=O)c2ccccc2)c1C`, the inhibition was 57.2% (active). For the compound `COc1cc(C(=S)N2CCCC2)ccc1O`, the inhibition is -0.7% (inactive). On to `CC(=O)N1CCN(C(=S)c2ccc(-c3ccc(Cl)cc3)o2)CC1`, for which the inhibition was 63.9% (active). With `Cc1ccccc1N(CC(=O)Nc1ccccc1C(=O)NCc1ccco1)S(=O)(=O)c1ccccc1` the figure was -11.7% (inactive); with `O=C(NN1C(=O)C2C3C=CC(C3)C2C1=O)c1ccncc1` (stereo not drawn), -0.6% (inactive); with `Cc1ccc(S(=O)(=O)N2CCCC2C(=O)Nc2nccs2)cc1` (stereo not drawn), -9.8% (inactive).

`O=C(COc1ccccc1O)N1CCN(C(=O)c2ccco2)CC1`: the inhibition was 4% (inactive). For the compound `O=C(CN1CCN(Cc2ccccc2)CC1)c1ccccc1`, the inhibition was 2% (inactive).

As for `CCOC(=O)N1CCN(Cc2ccccn2)CC1`, the inhibition is 3.7% (inactive). Consider `COc1ccc(-c2oc3c(CC=C(C)C)c(O[C@@H]4O[C@H](CO)[C@@H](O)[C@H](O)[C@H]4O)cc(O)c3c(=O)c2O[C@@H]2O[C@@H](C)[C@H](O)[C@@H](O)[C@H]2O)cc1`, for which the inhibition is 5.6% (inactive).

For `COc1ccc(/C(O)=C2\C(=O)C(=O)N(CCN(C)C)C2c2cc(OC)c(OC)c(OC)c2)c(C)c1` (stereo not drawn), the inhibition is -21.3% (inactive). On to `CCNc1nc(NCC)nc(N/N=C/c2ccc(O)c(O)c2)n1`, for which the inhibition was 61.4% (active). In the case of `O=C(N/C(=C\c1cccc([N+](=O)[O-])c1)C(=O)N1CCOCC1)c1ccc([N+](=O)[O-])cc1`, the inhibition was 12.3% (inactive). `CCOC(=O)Cc1csc(NC(=O)Nc2cccc(Cl)c2)n1`: the inhibition was -0.4% (inactive).

Turning to `N#C/C(C(=O)N1CCCCC1)=C1/N=C(N)c2ccccc21`, the inhibition was -1.3% (inactive). Regarding `Cc1ccc(-c2nnc3sc(C4COc5ccccc5O4)nn23)cc1` (stereo not drawn), the inhibition is 3.9% (inactive). Regarding `CCCCn1c(NC(=O)c2ccco2)c(S(=O)(=O)c2ccc(C)cc2)c2nc3ccccc3nc21`, the inhibition is 50.9% (active).

The values are drawn from PubChem BioAssay AID1209 (Sanford-Burnham Center for Chemical Genomics, 2008).
